Results published in PubChem BioAssay AID2551 (National Center for Advancing Translational Sciences (NCATS), 2010).
In all, about 310,000 compounds went through this assay and about 17,000 (5.5%) were called active. Entries that show only a call come without a potency. Inconclusive results (about 11%) are left out. The sample holds actives, similar compounds and a random draw of the others, so the mix is not that of the screen. A number with no mark means an inactive call. Calls come from the whole dose curve; as a rule, active = well fitted inhibition curve with a large enough effect; inconclusive = small, poorly fitted or top-dose-only effect, or effect the other way; inactive = no such curve, though single readings can be large or run the other way.
Note: nearly all actives have a fitted effect of over 60% in size.
Potency is the fitted concentration of half-maximal effect.

Each compound was assayed against Nuclear receptor ROR-gamma (Mus musculus) (UniProt P51450) (assay: qHTS for inhibitors of ROR gamma transcriptional activity). Conditions: Drosophila S2 Gal4-RORgamma UAS-luciferase reporter, 20 h; series mostly up to 53.6 µM.
Chain of Nuclear receptor ROR-gamma (Mus musculus) (P51450 whole entry, looked up, the tested form may be a part): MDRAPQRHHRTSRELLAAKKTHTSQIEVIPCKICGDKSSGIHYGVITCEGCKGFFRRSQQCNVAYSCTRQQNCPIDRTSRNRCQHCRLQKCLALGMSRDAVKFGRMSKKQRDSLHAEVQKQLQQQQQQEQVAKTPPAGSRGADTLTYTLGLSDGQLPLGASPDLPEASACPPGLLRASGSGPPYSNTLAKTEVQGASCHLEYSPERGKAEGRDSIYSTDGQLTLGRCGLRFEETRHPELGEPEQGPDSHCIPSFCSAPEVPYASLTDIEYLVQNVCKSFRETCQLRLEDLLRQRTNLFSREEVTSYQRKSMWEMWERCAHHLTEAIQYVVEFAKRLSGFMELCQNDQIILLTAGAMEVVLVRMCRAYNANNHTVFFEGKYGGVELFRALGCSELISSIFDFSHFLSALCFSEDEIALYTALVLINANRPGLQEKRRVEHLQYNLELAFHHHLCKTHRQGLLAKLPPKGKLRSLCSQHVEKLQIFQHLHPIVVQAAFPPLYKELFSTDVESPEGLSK
Outline: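 Stable Schneider cell line, Gal4 DNA-binding domain fused to ROR gamma, UAS-luciferase. Cmpd 1 hr RT → CuSO4 700 uM final → 20 hr RT → luciferase reagent 10 min → luminescence.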
For `CC(=O)c1ccc(N2CCN(S(=O)(=O)c3ccc4c(c3)CC(=O)N4C)CC2)cc1`, the Potency was “inactive”.
With `CN(CCOc1ccc(CC2SC(=O)NC2=O)cc1)c1ccccn1` (stereo not drawn) the Potency was “inactive”.
With `Cc1cc(NC(=O)CCC2COc3ccccc3O2)no1` (stereo not drawn) the Potency was “inactive”.
For `Cc1csc(-c2coc3cc(O[C@@H]4O[C@H](CO)[C@@H](O)[C@@H](O)[C@H]4O)ccc3c2=O)n1`, the Potency was 3.16 µM (active).
For `COc1ccc(N2CCC(CNC(=S)Nc3c(C)cccc3C)C2)cc1` (stereo not drawn), the Potency was 0.891 µM (active).
In the case of `CC(/C=N/NC(=O)c1ccncc1)=C\c1ccco1`, the Potency is reported as “inactive”.
With `COc1ccc(NC(=O)NCCN2CCN(c3ccc(C)cc3)CC2)c(Cl)c1` the Potency was “inactive”.
In the case of `COc1ccccc1NC(=O)CSc1nc2sc3c(c2c(=O)n1-c1ccccc1)CCN(C)C3`, the Potency is reported as “inactive”.
For `Cc1ccc(OCC(=O)NCCCNC(=O)c2ccco2)cc1C`, the Potency was “inactive”.
For `O=C(NCc1ccccc1)C(c1ccco1)N(C(=O)c1csnn1)c1ccccc1F` (stereo not drawn), the Potency was “inactive”.
For `COc1cc(OC)c(NC(=O)c2ccc(Br)o2)cc1Cl`, the Potency was “inactive”.
With `CC(O)CNCCOc1cccc(Oc2ccccc2)c1` (stereo not drawn) the Potency was “inactive”.
With `O=C(N/C(=C/c1ccc(Cl)cc1)C(=O)N1CCCCC1)c1ccco1` the Potency was “inactive”.
With `COC(=O)c1cccnc1NC(=S)NC(C)C` the Potency was 1.78 µM (active).
`CN1CCN(Cc2c(C(=O)N3CCc4ccccc4C3)nc3ccc(Cl)cn23)CC1` was tested, and the Potency was “inactive”.
`O=C(CCC1CCN(C(=O)c2cccc(Cl)c2F)CC1)Nc1ccccc1` was tested, and the Potency was “inactive”.
For `COc1cc2ccccc2cc1C(=O)Nc1ccccc1C`, the Potency was “inactive”.
With `O=C(O)C1CCCN1C1=NS(=O)(=O)c2ccccc21` (stereo not drawn) the Potency was “inactive”.
With `Cc1ccc(CS(=O)(=O)c2ncc(Cl)c(C(=O)Nc3nnc(C)s3)n2)cc1` the Potency was 14.1 µM (active).
With `O=C(NCCCN1CCCCC1)C1CC(=O)N(CCc2ccccc2)C1` (stereo not drawn) the Potency was “inactive”.
`CCC1OC(c2ccc([N+](=O)[O-])cc2)=Nc2ccccc21` (stereo not drawn) was tested, and the Potency was “inactive”.
For `Cc1nc([N+](=O)[O-])cn1CC(=O)Nc1ccc(Cl)cc1`, the Potency was “inactive”.
`N#Cc1ccccc1NC(=O)COc1c(Br)cc(Br)c2cccnc12` was tested, and the Potency was 12.6 µM (active).
`S=C(NCCc1ccccc1)NCC1CCCO1` (stereo not drawn) was tested, and the Potency was 12.6 µM (active).
With `CCOc1ccccc1NC(=O)NC1CCCCCCC1` the Potency was “inactive”.
`CCn1c(SCC(=O)NNC(=O)c2ccc(OC)cc2)nnc1C(C)C` was tested, and the Potency was “inactive”.
In the case of `CCC1CCCCN1C(=S)Nc1ccc(S(=O)(=O)Nc2ncccn2)cc1` (stereo not drawn), the Potency is reported as “inactive”.
`CCCn1nc(NC(=O)C(C)C)c2cc3cc(OC)ccc3nc21` was tested, and the Potency was “inactive”.
`Cc1oc2c(c1C(=O)N1CCOCC1)C(=O)c1ccccc1C2=O` was tested, and the Potency was 3.98 µM (active).
For `NS(=O)(=O)c1ccc(CCNC(=O)c2nc(CS(=O)(=O)c3ccc(Cl)cc3)no2)cc1`, the Potency was “inactive”.
In the case of `Cc1ccc(-n2c(SCC(=O)N3c4ccccc4Sc4ccccc43)nnc2-c2ccncc2)cc1`, the Potency is reported as “inactive”.
With `Cc1c(CCC(=O)N[C@@H](CC(C)C)C(=O)O)c(=O)oc2c(C)c3oc4c(c3cc12)CCCC4` the Potency was “inactive”.
`CCCCCCC(=O)N(O)C1CC(=O)N(c2ccccc2)C1=O` (stereo not drawn) was tested, and the Potency was 2.82 µM (active).
In the case of `O=C(CCC(=O)N/N=C/c1ccc(Br)o1)N/N=C/c1ccc(Br)o1`, the Potency is reported as “inactive”.
In the case of `Cc1ccc2c(c1)N(CC(=O)N1CCC(C)CC1)C(=O)c1cccnc1O2`, the Potency is reported as “inactive”.
`Cc1ccc2oc(C(=O)N3CCN(C)C[C@@H]3C(C)C)c(C)c2c1` was tested, and the Potency was “inactive”.
`CC(NC(=O)C(=O)Nc1nccs1)c1ccccc1` (stereo not drawn) was tested, and the Potency was “inactive”.
`Cc1cnc(C)c(N2CCN(C(=O)C3CCC(=O)N(CCc4cccc(F)c4)C3)CC2)n1` (stereo not drawn) was tested, and the Potency was “inactive”.
In the case of `Cc1ccc(/C=N/NC(=O)CSc2ccccn2)o1`, the Potency is reported as “inactive”.
In the case of `CCC1Sc2ccc(S(=O)(=O)CCC(=O)NCc3cccs3)cc2NC1=O` (stereo not drawn), the Potency is reported as “inactive”.
`O=C(Nc1ccc(S(=O)(=O)Nc2ccccn2)cc1)c1ccccc1` was tested, and the Potency was “inactive”.
`COCCNc1nc(N)c([N+](=O)[O-])c(N2CCCCCC2)n1` was tested, and the Potency was “inactive”.
`CC(C)c1ccc(S(=O)(=O)N2CCN(C(=O)c3ccc(N4CCCC4)c([N+](=O)[O-])c3)CC2)cc1` was tested, and the Potency was “inactive”.
In the case of `COc1ccc(CC(=O)Nc2nc3n(n2)C(c2ccccc2)CC(=O)N3)cc1OC` (stereo not drawn), the Potency is reported as “inactive”.
In the case of `COc1ccc(N=Nc2ccc(O)c(P(=O)(c3ccccc3)c3ccccc3)c2)cc1`, the Potency is reported as “inactive”.
`CCc1nnc(NC(=O)C2CCCN2S(=O)(=O)c2ccccc2)s1` (stereo not drawn) was tested, and the Potency was “inactive”.
With `CN(C(=O)COC(=O)CNC(=O)C12CC3CC(CC(C3)C1)C2)c1ccccc1` the Potency was “inactive”.
For `O=C(c1n[nH]c2c1CCC2)N1CCCC(Nc2cccc(F)c2)C1` (stereo not drawn), the Potency was “inactive”.
With `CCOc1ccc(N/C(N)=N/c2nc(C)c(C)c(=O)[nH]2)cc1` the Potency was “inactive”.
`COc1cccc(CNC(=O)Cc2csc(Nc3nc(=S)[nH]c4ccccc34)n2)c1` was tested, and the Potency was 6.31 µM (active).
`COc1ccc(N(Cc2ccc(N(C)C)cc2)C(=O)c2ccc(S(C)(=O)=O)cc2)cc1` was tested, and the Potency was “inactive”.
For `CCOc1cccc(-c2nn3c(-c4ccccn4)nnc3s2)c1`, the activity change, negative = inhibition was -2.44% [at 10 µM].
In the case of `O=C(NCC(=O)N(c1ccccc1)C(C(=O)NCC1CCCO1)c1ccccc1)c1cccs1` (stereo not drawn), the Potency is reported as “inactive”.
With `CCn1c2ccc(F)cc2c2nnc(SCCN3CCOCC3)nc21` the Potency was “inactive”.
With `COCC1CCN(C(=O)c2ccc3oc(Cc4ccccc4)nc3c2)C1` (stereo not drawn) the Potency was “inactive”.
For `CCn1c(SCc2cccc(C(=O)O)c2)nnc1-c1ccc(Cl)cc1`, the Potency was “inactive”.
For `CC(C)(C)SCCNC(=O)c1cccc([N+](=O)[O-])c1`, the Potency was “inactive”.
In the case of `COc1ccccc1CNC(=O)c1ccc(SC)cc1OC`, the Potency is reported as “inactive”.
`Clc1cccc(CN2COc3c(cc(Cl)c4cccnc34)C2)c1` was tested, and the Potency was 0.562 µM (active).
`O=C(CSc1nc2ccccc2s1)Nc1ccc(C(=O)O)cc1` was tested, and the Potency was “inactive”.
With `Cc1cc(/C=N/n2cnnc2)c(C)n1-c1cccc(C(=O)O)c1` the Potency was “inactive”.
`Cc1ccc(C(=O)O/N=C(\N)c2ccccn2)cc1Cl` gave an activity change, negative = inhibition of 35.7% [at 1.91 µM].
For `CCN1C(=S)N[C@@H](c2cccc(C(F)(F)F)c2)C(C(=O)OC)=C1C`, the Potency was “inactive”.
With `O=C(CCc1ccccc1)Nc1ccnn1C1CCN(Cc2ccc(OCCO)cc2)CC1` the Potency was “inactive”.
`COc1cccc(C(O)c2nc3ccccc3n2C)c1` (stereo not drawn) was tested, and the Potency was “inactive”.
With `N=C1/C(=C/c2cccn2-c2cccc([N+](=O)[O-])c2)C(=O)N=C2SC=CN12` the Potency was 5.01 µM (active).
With `CCOc1cc(N2CCOCC2)c(OCC)cc1NC(=O)COc1cccc2cccnc12` the Potency was “inactive”.
For `CC(=O)Nc1ccc(NC(=O)CCCNC(=O)c2ccc(Cl)cc2)cc1`, the Potency was “inactive”.
For `COc1cc2c(cc1OC)CN(C(=O)c1cc(S(=O)(=O)N3CCCCC3)ccc1Cl)CC2`, the Potency was “inactive”.
`NS(=O)(=O)c1cccc(NC(=O)CC23CC4CC(CC(Br)(C4)C2)C3)c1` was tested, and the Potency was “inactive”.
In the case of `O=C(Nc1ccccc1)Nc1nc2ccccc2s1`, the Potency is reported as “inactive”.
For `COc1ccccc1CNc1nc(-c2c(C)noc2C)nc2ccccc12`, the Potency was “inactive”.
`CCn1c2ccccc2c2cc(NC(=O)CNC)ccc21` was tested, and the Potency was “inactive”.
In the case of `Cc1cc(C)cc(NC(=O)C2CCCN2S(=O)(=O)c2cccc3cccnc23)c1` (stereo not drawn), the Potency is reported as “inactive”.
In the case of `COc1cc(C(=O)NC(=S)NCc2ccco2)cc(OC)c1OC`, the Potency is reported as 6.31 µM (active).
With `CCN(CC)CC(=O)c1c[nH]c2ccc(OC)cc12` the Potency was “inactive”.
With `CC(=O)CCC(=O)c1ccc2ccccc2c1` the Potency was “inactive”.
In the case of `Nc1ccc(-c2sc(N)nc2-c2ccccc2)cc1`, the Potency is reported as “inactive”.
`Cc1nc2ccc(S(=O)(=O)N(C)CC(=O)NC(C)c3ccccc3)cc2s1` (stereo not drawn) was tested, and the Potency was “inactive”.
With `CC(=O)N1CCN(c2ccccc2NC(=S)NC(=O)c2cc3ccccc3o2)CC1` the Potency was 11.2 µM (active).
With `COc1ccccc1NC(=O)/C=C/C(=O)O` the Potency was “inactive”.
With `O=C(NCc1ccc(F)cc1)C1CCN(C(=O)Nc2ccc(F)cc2)CC1` the Potency was “inactive”.
In the case of `Cc1cccc(C(=O)N2CCC(c3nc4ccccc4s3)CC2)c1`, the Potency is reported as “inactive”.
With `CC(C)Oc1ccc(Cc2n[nH]c(=S)n2Cc2ccccc2)cc1Cl` the Potency was 3.98 µM (active).
`COc1ccccc1NC(=S)N1CCN(C(c2ccccc2)c2ccccc2)CC1` was tested, and the Potency was 3.55 µM (active).
In the case of `COc1ccc(S(=O)(=O)Nc2ccccc2C(=O)N2CCCC2)cc1C`, the Potency is reported as “inactive”.
In the case of `C=CCNC(=O)c1ccc(C)c(Br)c1`, the activity change, negative = inhibition is reported as 5.36% [at 0.365 µM].
`CC1CCN(C(=O)CCc2nnc3ccc(NCc4ccco4)nn23)CC1` was tested, and the Potency was “inactive”.
For `Cc1ccc(NC(=O)C(CC(=O)O)C2CCCO2)c(C)c1` (stereo not drawn), the Potency was “inactive”.
For `COc1ccccc1-n1nnnc1S(=O)(=O)Cc1ccc(Cl)cc1`, the Potency was 11.2 µM (active).
With `Cc1ccc(NC(=O)CN(C)C(=O)COC(=O)C(C)(C)Oc2ccc(Cl)cc2)cc1` the Potency was “inactive”.
`CCOC(=O)C1(Cc2ccccc2C)CCCN(C(=O)CCc2c(C)noc2C)C1` (stereo not drawn) was tested, and the Potency was “inactive”.
With `COc1cccc(NC(=O)NCCN2CCCCC2)c1` the Potency was “inactive”.
For `COc1ccccc1C(=O)Nc1cccc(C(=O)N2CCOCC2)c1`, the Potency was “inactive”.
`CC(=O)N1CCN(c2cccc(C)c2C)CC1` was tested, and the Potency was “inactive”.
In the case of `C[C@H](NC(=O)[C@@H]1Cc2ccccc2CN1C(=O)OC(C)(C)C)C(=O)NC1CCCC1`, the Potency is reported as “inactive”.
In the case of `COc1cccc(CSc2nc3nc(C)cc(C)n3n2)c1`, the Potency is reported as “inactive”.
With `O=C1C=C(c2ccc(Cl)cc2)C(=O)N1Nc1ccccc1` the Potency was 7.08 µM (active).
For `CN(C)c1nc(Nc2ccc(Cl)c(Cl)c2)nc(N(C)C)n1`, the Potency was “inactive”.
For `COc1ccc(/C=N/NC(=O)Cn2cc(C(F)(F)F)ccc2=O)cc1`, the Potency was “inactive”.
In the case of `Cc1nn2c(NCCN(C)C)c3c(nc2c1-c1ccccc1)CCC3`, the Potency is reported as 0.141 µM (active).
In the case of `Cc1ccc(N(C(=O)c2snc(C(N)=O)c2N)C(C(=O)NCC2CCCO2)c2c[nH]c3ccccc23)cc1` (stereo not drawn), the Potency is reported as “inactive”.
`C=CCn1c(COc2ccccc2)nnc1SCC(=O)NCC(=O)OCC` was tested, and the Potency was “inactive”.
